Shown are actives, neighbours in structure and some others; about 3.8% of the full set was active somewhere.
ATXN2 expr inh: reduces ATXN2 reporter expression in HEK-293 cells; Potency, µM (top dose mostly 57 µM), for inactives: top-dose activity change, negative = inhibition, most hits filed as inhibitors; AID 1745845; HEK-293 ATXN2-luciferase reporter, luminescence, 24 h; hit rate 0.72% among 360,000; note: % is set by controls: 0 for no effect and ±100 for the full control effect; nearly all actives have a fitted effect of over 55% in size
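ATXN2-luciferase reporter cells (luciferase flanked by upstream and downstream ATXN2 gene portions) were treated 24 h at 37 °C with compounds at up to 57 uM. SteadyGlo luminescence gave expression; GF-AFC fluorescence gave viability.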
TGFb inhibitor: TGF-b pathway inhibition. AID 588855. Potency, µM (series often up to 46.1 µM), for inactives: at the top dose activity, negative = inhibition, hits mostly inhibitors. hit rate 1.2% among 410,000. HepG2 CAGA-GFP TGF-b/SMAD3 reporter, GFP fluorescence, 18 h; TGF-beta stimulated, 500 pg/mL final; note: % is set by controls: 0 for no effect and ±100 for the full control effect; nearly all actives have a fitted effect of over 65% in size
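HEPG2 CAGA-GFP reporter cells (1000/well, DMEM with 1% FBS) received compounds, then recombinant TGF-beta at 500 pg/mL final for 18 hours at 37 degrees C. Per-cell GFP summed per well was normalised to unstimulated and stimulated DMSO controls before curve fitting.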
A549 tox: kills or reduces viability of A549 cells in Nrf2 counter-screen | A549 ARE-Fluc cells, CellTiter-Fluor viability, 18-24 h | Potency, µM (top dose mostly 46 µM), inactives show at the highest dose activity change, negative = cytotoxicity, most hits filed as inhibitors | hit rate 0.16% among 390,000 | AID 504648; note: % is set by controls: 0 for no effect and ±100 for the full control effect
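A549 ARE-Fluc cells in 5% FBS OPTI-MEM, 5000 cells/well, rested 2 h then exposed to compounds in concentration-response for 18-24 h at 37 °C. Viability by CellTiter-Fluor fluorescence (Ex 405/Em 525) after 30 min; luciferase luminescence (BugLite, 15 min, RT) read afterwards.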
Nrf2 block: inhibitors of Nrf2 signaling; Potency, µM (series often up to 46 µM), for the others: top-dose activity change, negative = inhibition, most hits filed as inhibitors; A549 ARE-Fluc reporter, luciferase luminescence, 18-24 h; AID 504444; hit rate 2.1% among 360,000; note: % is set by controls: 0 for no effect and ±100 for the full control effect; nearly all actives have a fitted effect of over 60% in size
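A549 ARE_Fluc cells (5000/well, 5% FBS OPTI-MEM) pre-incubated 2 h, then treated with compounds 18-24 h at 37C/5% CO2 in concentration-response. CellTiter-Fluor viability read first; BugLite luciferase luminescence after 15 min at room temperature gives Nrf2 activity.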
ATXN viability: viability counter-screen for ATXN expression inhibitors; S2 cells (HEK-293 line with an ATXN2-luciferase reporter) viability, CellTiter-Fluor protease fluorescence, 24 h; Potency, µM (titrated, usually from 56.7 µM), actives largely listed as cytotoxic; hit rate 0.49% among 400,000; AID 651635; note: nearly all actives have a fitted effect of over 40% in size
HepG2 tox: counter-screen for TGF-b inhibitors: cytotoxicity in HepG2 cells; AID 588856; Potency, µM (highest dose often 46.1 µM), without a hit: at the highest dose activity change, negative = cytotoxicity, most hits filed as cytotoxic; hit rate 0.76% among 410,000; HepG2 CAGA-GFP viability, ATP luminescence, 18 h
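HepG2 CAGA-GFP cells (1000/well, DMEM with 1% FBS) received compound, then TGF-beta at 500 pg/mL final, and were incubated 18 hours at 37 degrees C. Viability was read by CellTiter-Glo luminescence. Media-only wells were set as complete cell-killing and DMSO as no toxicity.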
The depositor's hits bear a star; i = inactive; ? = inconclusive; . = no result shown; [ ] = dose if it differs, or a comment. Calls come from the whole dose curve; as a rule, active = well fitted curve in the direction sought with a large enough effect; inconclusive = small, poorly fitted or top-dose-only effect, or another doubt; inactive = no such curve, though single readings can be large; an effect the other way counts as inactive or inconclusive. Potency is the fitted concentration of half-maximal effect.

SMILES	ATXN2 expr inh	TGFb inhibitor	A549 tox	Nrf2 block	ATXN viability	HepG2 tox
Cc1ccc(-c2noc(-c3ccc(NC4CCCC4)c([N+](=O)[O-])c3)n2)cc1	36.7%	?	0.6%	1.3%	i	-3.3%
CC(=O)Nc1ccc(S(=O)(=O)N2CCC(C(=O)N[C@@H](C)C(=O)NC3CCCC3)CC2)cc1	0.6%	0.9%	0.6%	17.2%	i	0.8%
Cc1cccc(NS(=O)(=O)c2ccc(NC(=O)N3CCCCC3)cc2)c1	-5.8%	-5.0%	-19.5%	18.4µM*	i	0.0%
Cc1ccc(-c2nc(N/N=C/c3cccnc3)c3ccccc3n2)cc1	70.9%	?	0.7%	?	i	14.1µM*
Cc1c(Cl)cccc1NC(=O)C(C)N(c1ccccc1)S(C)(=O)=O (stereo unspecified)	-7.3%	?	11.1%	2.3%	i	-14.0%
CSc1cccc(NC(=S)N2CCC(c3ccccc3)C2)c1 (stereo unspecified)	22.9%	-20.1%	9.1%	?	i	-24.0%
Cc1[nH]n(-c2ccc([N+](=O)[O-])cc2)c(=O)c1C=NCCN1CCN(C(=O)c2ccc(Br)cc2)CC1	-26.9%	-2.2%	-9.8%	9.6%	i	7.08µM*
Nc1ccn(Cc2cccc(F)c2)n1	.	13.8%	-0.2%	-16.5%	i	10.2%
CC1CCCCN1S(=O)(=O)c1ccc(C(=O)Nc2nnc(C3CC3)o2)cc1 (stereo unspecified)	-37.0%	-10.5%	-16.3%	13µM*	i	-35.8%
Cc1cc(C)nc(NC(=O)/C=C/c2ccccc2Cl)n1	53.3%	-6.0%	-5.7%	.	i	1.4%
CNc1ccccc1C(C)(C)c1cc(-c2ccc(F)cc2)no1	0.0%	?	-14.6%	8.2µM*	i	-27.8%
Cc1ccc(C(=O)NCc2ccco2)cc1S(=O)(=O)Nc1cccc(Cl)c1	-0.7%	0.6%	-12.2%	23.1µM*	i	-7.1%
O=c1[nH]c(=O)n(-c2ccc(F)cc2)c2c1C(C(F)(F)F)(C(F)(F)F)N=C(c1ccc(F)cc1)N2	?	?	?	16.4µM*	?	-47.1%
Cc1ccc(N(CC(O)Cn2c3ccccc3c3ccccc32)S(=O)(=O)c2ccc(F)cc2)cc1 (stereo unspecified)	.	8.91µM*	?	?	.	14.1µM*
CC(=O)Nc1cc(-c2cccc(F)c2)cn2c(-c3ccc(F)cc3)cnc12	-38.6%	9.6%	.	.	?	-19.7%
COc1ccc(/C(C)=N/Nc2nc(C)cc(-c3ccccc3)n2)cc1	?	-11.2%	-14.5%	14.6µM*	i	-37.5%
Cc1cc(=O)nc2c3ccccc3n(CC(=O)NCCC3=CCCCC3)n12	17.3%	4.9%	-0.1%	?	i	1.5%
CCOc1ccc(NC(=O)c2ccc(Cl)c(NC(=O)c3ccco3)c2)cc1	-10.7%	-12.5%	-7.3%	4.7%	i	18.3%
C=C(C)CNC(=S)N/N=C/C1=CCC2CC1C2(C)C (stereo unspecified)	10.5%	?	?	-13.9%	i	-16.9%
CN(C)CC(C)(C)CNc1nn2c(-c3ccccc3)nnc2cc1C1CCC1	0.769µM*	.	.	.	.	.
Cc1ccc(CN2CC(C(=O)Nc3ncc(C)s3)CC2=O)cc1 (stereo unspecified)	15.8µM*	?	-14.6%	-26.4%	i	-32.0%
CCOC(=O)/C(=C\c1cccnc1)C(=O)c1cc(C(C)=O)c(Nc2ccccc2)s1	3.55µM*	2.82µM*	?	?	4.47µM*	-89.3%
CN(C)CCNC(=O)c1cccc(-c2cnc3c(NC=O)cc(-c4cccc(F)c4)cn23)c1	?	20µM*	.	.	.	12.6µM*
COc1ccc(/C=C/C(=O)c2c(C)cc(C)[nH]c2=O)c2ccccc12	?	17.8µM*	-15.6%	?	?	12.6µM*
Cc1ccc(C(=O)NC(C)c2ccc(F)cc2)cc1 (stereo unspecified)	8.4%	-15.7%	-0.4%	-14.2%	?	-1.8%
SMILES	ATXN2 expr inh	TGFb inhibitor	A549 tox	Nrf2 block	ATXN viability	HepG2 tox
N#Cc1ccc(C(=O)Nc2ccn(-c3ccccc3)n2)cc1	?	-4.1%	-18.4%	23.1µM*	i	-10.9%
O=C(c1cnn(-c2nccc(-c3ccco3)n2)c1C1CC1)N1CCCCC1c1cccnc1 (stereo unspecified)	.	.	.	.	i	.
CCN(C(=O)C1CCN(S(=O)(=O)c2c(C)noc2/C=C/c2ccc(C)cc2)CC1)c1cccc(C)c1	7.8%	-20.6%	5.8%	.	i	-28.3%
COc1cc(NC(=O)CCS(=O)(=O)c2nc(-c3cccs3)cc(C(F)(F)F)n2)cc(OC)c1OC	.	12.6µM*	1.7%	13.0%[9.27 µM]	.	11.2µM*
O=C(Nc1cc(S(=O)(=O)Nc2ccc(Cl)cc2)ccc1N1CCCCC1)c1ccc(F)cc1Cl	-28.5%	?	?	?	i	-64.0%
COc1ccc2[nH]c3c4c(ccc3c2c1)C(=O)C=CC4=O	3.55µM*	14.1µM*	?	?	6.31µM*	-75.0%
COc1ccccc1Cc1c(C2CCCCC2)nc2ccc(Cl)cn12	?	?	.	.	?	17.8µM*
O=c1oc2cc(O)ccc2s1	?	-2.3%	1.5%	13µM*	i	-25.1%
C=CCN(C(=O)CSC1=NC(=O)CN1C(C)=O)c1nc(C)c(-c2ccccc2)s1	2.4%	12.6µM*	2.1%	-13.2%	i	-14.2%
O=S(=O)(c1ccc(N2CCC(c3ccc(Cl)cc3)=N2)cc1)N(CCO)CCO	-27.1%	?	22.9%	?	.	20µM*
Cc1cc(C(=O)Nn2c(C3CCCCC3)nc3ccccc3c2=O)ccc1[N+](=O)[O-]	.	20µM*	-11.1%	?	?	-54.3%
COC(=O)c1cccc(-c2cc(Cl)c3c(c2)CC(CNC(=O)c2cccnc2)O3)c1 (stereo unspecified)	.	.	.	.	i	.
COc1cc(SC)ccc1C(=O)NNC(=O)c1cc(C)oc1C	-6.9%	10.5%	0.4%	?	?	7.94µM*
COc1ccc(NS(=O)(=O)c2ccc(-n3cccn3)cc2)cc1OC	-20.4%	?	-2.6%	.	i	-21.8%
Cc1ncoc1C(=O)NC1CCCc2c1cnn2-c1cc(F)cc(F)c1 (stereo unspecified)	.	4.7%	.	.	?	-18.1%
CC1CC2C3CCC4=CC(=O)C=CC4(C)C3(F)C(O)CC2(C)C1(O)C(=O)CO (stereo unspecified)	.	10.1%	-11.9%	?	i	-10.7%
C/C(=N\NC(=O)Cn1c(C)nc2ccccc21)c1cccs1	-14.7%	-3.3%	-9.9%	16.4µM*	i	-3.7%
CCOC(=O)c1c(C)oc2ccc(N(C(=O)c3ccncc3)S(=O)(=O)c3ccc(F)cc3C)cc12	?	?	4.8%	?	?	14.1µM*
Cc1ccccc1CCN(C(=O)c1csnn1)C(C(=O)NC1CCCC1)c1ccncc1 (stereo unspecified)	0.1%	9.7%	4.6%	7.2%	i	-15.7%
O=C(CCS(=O)(=O)c1ccccc1)N(CCCN1CCOCC1)c1nc2c(F)cccc2s1	?	?	-0.1%	2.0%	.	-73.2%

Screening results as filed in PubChem.
